Data on 20 molecules can be found in PubChem BioAssay AID1053126 (Broad Institute, 2014).

Measured potencies and affinities stand elsewhere. The source made the active and inactive calls.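 How the source made its calls: active means cell killing with a fitted half-effect concentration at or below twice the top valid dose; inconclusive means flat curve with 30 to 70 percent drop, or poor fit; inactive means the rest.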

The assay can be described thus: HEK293T cell cytotoxicity, dose response, cytotoxicity control, ATP luminescence, cherry-pick, set 6 (AID 1053126). The settings on record: HEK293T viability, CellTiter-Glo ATP luminescence, 72 h; series mostly up to 26 µM. A general note: Cellular ATP, detected with luciferase, serves as a proxy for viable cell number.
For the molecule `COc1ccc(C2C(C#N)=C(N)Oc3cc(O)ccc32)cc1Cl` (stereo not given), the molecule was called inactive. For the molecule `COCCCOc1cc(NCc2ccccc2)c2ncn(C(C)C)c2c1`, the outcome was inactive.

As to `O=C(Cn1ccc([N+](=O)[O-])n1)N1CCCCCC1`, the outcome was inactive. With `CCN(CC)c1ccc2cc(C(N)=O)c(=O)oc2c1` the entry was “inactive”; with `Cc1oc(/N=C/c2ccc(F)cc2)c(C#N)c1C`, “inactive”. `C=Cc1ccc(Cn2c(C)c(C(=O)NCc3cccc(C)c3)sc2=O)cc1`: the molecule was classed as inactive. Consider `Clc1cccc(CN2CCN(Cc3nc(CCc4ccccc4)no3)CC2)c1`, for which the outcome was inactive.

In the case of `CCc1cccc(OC2OC(CO)C(O)C(O)C2NC(C)=O)c1` (stereo not given), the result was inactive. Consider `CC(=O)c1cc2c(ccc3ccccc32)oc1=O`, for which the outcome was inactive.

Turning to `COc1ccc(C(=O)Oc2cc(N)n(S(=O)(=O)c3ccccc3)n2)cc1`, the molecule was classed as inactive. Consider `CCC(C)NC(=S)N1CCN(Cc2ccc3c(c2)OCO3)CC1` (stereo not given), for which the molecule was classed as inactive. Take `O=c1[nH]c(Nc2ccccc2Cl)cc2ccccc12`: the call was inactive. `Cc1cc(CNC(=O)c2ccc3c(c2)OCO3)c2ccccc2n1`: the molecule was classed as inactive. Take `Cc1ccc2nc3c(cc(C(=O)NCc4ccccc4)c(=N)n3CCCn3ccnc3)c(=O)n2c1`: the molecule was called inactive. With `Cc1cccn2c(=O)c3cc(C#N)c(=NC(=O)c4cccs4)n(CC(C)C)c3nc12`, the molecule was classed as inactive. With `Cn1c(=N)c(S(=O)(=O)c2ccccc2)cc2c(=O)n3ccccc3nc21` the entry was “inactive”; with `CCN(CC)Cc1c(O)c(Cl)cc2c(C)cc(=O)oc12`, “inactive”.

With `CSCCC1(C(=O)O)NC(c2ccccc2O)C2C(=O)N(C(C)C)C(=O)C21` (stereo not given), the outcome was inactive. As for `CCCn1c(=N)c(S(=O)(=O)c2ccccc2)cc2c(=O)n3ccccc3nc21`, the result was inactive. Regarding `NC(=O)c1cc([N+](=O)[O-])ccc1NCc1cccnc1`, the call was inactive.
